Test [1] relates to Plasmodium falciparum Sir2 (PF13_0152, Sir2A). Kind of test: pfSir2 binders on small-molecule microarrays, primary screen, biochemical, small-molecule microarray, 635 nm fluorescence (AID 1098).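 Note: score merges spot fluorescence intensity with its signal-to-noise ratio.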 The conditions noted are these: small-molecule microarray binding, fluorescence 635 nm; higher = more signal.
The nature of test [2]: small-molecule microarray binders of probe aDKK1, primary screen, biochemical, biotinylated probe, 635/667 nm fluorescence (AID 1099).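 Note: score merges 667nm spot fluorescence with signal to noise across triplicate slides.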 Particulars: higher = more signal.
A short description of test [3]: small-molecule microarray binders of probe aCHRDL2, primary screen, biochemical, biotinylated probe, 635/667 nm fluorescence (AID 1100). Particulars: higher = more signal.
A short description of test [4]: splicing luciferase reporter signal modulators, primary screen, spliceosome inhibition project, cell-based, HEK293, splice +/- reporter (AID 1101).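 Note: HEK293 cells carrying a splicing-competent luciferase reporter gene; test concentration not given here.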 The conditions noted are these: luminescence, 24 h, higher = more signal, called active from +8 up or from −8 down. On the technique in general: In a reporter assay the amount or activity of a reporter protein is the signal.

For test [5], the target named is Fibroblast growth factor 10 (Homo sapiens) (UniProt O15520). Kind of test: FGF10 binders on small-molecule microarrays, primary screen, biochemical, small-molecule microarray, 635 nm fluorescence (AID 1102). The conditions noted are these: FGF10 binding, fluorescence 635 nm, higher = more signal.
Sequence of Fibroblast growth factor 10 (Homo sapiens) (O15520 whole entry, looked up): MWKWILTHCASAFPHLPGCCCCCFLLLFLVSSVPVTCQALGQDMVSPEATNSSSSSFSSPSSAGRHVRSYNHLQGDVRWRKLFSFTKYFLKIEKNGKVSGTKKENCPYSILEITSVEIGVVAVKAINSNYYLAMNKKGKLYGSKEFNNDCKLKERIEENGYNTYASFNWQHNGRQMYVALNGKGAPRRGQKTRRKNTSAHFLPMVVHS
In test [6] the test system is glycogen synthase kinase-3 (GSK3A per assay name; protocol says GSK3B). Kind of test: GSK3 binders on small-molecule microarrays, primary screen, biochemical, small-molecule microarray, 635 nm fluorescence, GSK3A (AID 1103). Note: the record names both GSK3A and GSK3B. Particulars: small-molecule microarray binding, fluorescence 635 nm; higher = more signal.
Test [7] has as its target Epidermal growth factor receptor (Homo sapiens) (UniProt P00533). Put plainly: EGFR binders on small-molecule microarrays, primary screen, biochemical, small-molecule microarray, 635 nm fluorescence (AID 1104).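 Note: score merges 667 nm emission intensity with spot signal to noise over triplicate slides.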 The conditions noted are these: EGFR binding, higher = more signal.
Test [8] deals with Follistatin-related protein 3 (Homo sapiens) (UniProt O95633). Put plainly: FSTL3 binders on small-molecule microarrays, primary screen, biochemical, small-molecule microarray, 635 nm fluorescence (AID 1105).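 Note: score merges emission near 667 nm and signal to noise per printed spot across three slides.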 The conditions noted are these: FSTL3 binding, higher = more signal.
Sequence of Follistatin-related protein 3 (Homo sapiens) (O95633 whole entry, looked up): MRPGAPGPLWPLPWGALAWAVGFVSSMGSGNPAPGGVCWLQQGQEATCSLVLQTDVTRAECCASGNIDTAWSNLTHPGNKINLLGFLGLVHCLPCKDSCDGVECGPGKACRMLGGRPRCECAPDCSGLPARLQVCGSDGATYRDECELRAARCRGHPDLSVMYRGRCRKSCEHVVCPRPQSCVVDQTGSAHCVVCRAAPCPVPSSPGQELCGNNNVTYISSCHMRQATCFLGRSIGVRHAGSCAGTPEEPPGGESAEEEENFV
Test [9] deals with Dickkopf-related protein 1 (Homo sapiens) (UniProt O94907). Kind of test: DKK1 binders on small-molecule microarrays, primary screen, biochemical, small-molecule microarray, 635 nm fluorescence scan (AID 1106).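 Note: score merges emission near 667 nm with signal to noise over three replicate slides.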 Particulars: DKK1 binding, higher = more signal.
Sequence of Dickkopf-related protein 1 (Homo sapiens) (O94907 whole entry, looked up): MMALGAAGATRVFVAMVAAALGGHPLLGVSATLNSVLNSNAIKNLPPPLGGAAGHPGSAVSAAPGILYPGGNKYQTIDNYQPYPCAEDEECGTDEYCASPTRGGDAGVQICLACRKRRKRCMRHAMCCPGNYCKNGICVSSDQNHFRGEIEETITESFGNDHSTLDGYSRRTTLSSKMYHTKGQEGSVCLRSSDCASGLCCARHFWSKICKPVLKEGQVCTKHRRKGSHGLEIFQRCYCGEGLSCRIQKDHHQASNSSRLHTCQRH
The test system of test [10] is Inhibin beta A chain (activin A). Kind of test: INHBA (activin A) binders on microarrays, primary screen, biochemical, small-molecule microarray, 635 nm fluorescence scan (AID 1107).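 Note: mouse activin A protein probed at 4.33 µg/mL on printed slides; score merges bound-protein fluorescence near 667 nm with spot signal-to-noise.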 Particulars: small-molecule microarray binding, higher = more signal.
Test [11] relates to Human papillomavirus type 1a protein E7 (residues 44-93). Kind of test: HPV1a E7 fragment binders on microarrays, primary screen, biochemical, small-molecule microarray, residues 44-93, 635 nm fluorescence (AID 1108).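 Note: E7 fragment applied at 1 µg/mL in TBST for 1 h at 4 C; score combines spot fluorescence with its signal to noise ratio.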 The conditions noted are these: small-molecule microarray binding, fluorescence 635 nm; higher = more signal.
Test [12] is described as follows: modulators of HCV replicon luciferase signal, primary screen, HCV replication inhibitor project, Huh7 cells, luciferase reporter (AID 1109).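 Note: huh7 hepatoma cells harbouring a luciferase neomycin HCV replicon reporter; luciferase luminescence as measure of HCV replicon replication; test concentration not given here.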 Particulars: 48 h, higher = more signal. (A replicon is a self-replicating genome or part of one, used to study replication in cells.)
The target of test [13] is Left-right determination factor 2 (Homo sapiens) (UniProt O00292). Put plainly: LEFTY2 binders on small-molecule microarrays, primary screen, biochemical, small-molecule microarray, 635 nm fluorescence scan (AID 1110). The conditions noted are these: LEFTY2 binding, higher = more signal.
Sequence of Left-right determination factor 2 (Homo sapiens) (O00292 whole entry, looked up): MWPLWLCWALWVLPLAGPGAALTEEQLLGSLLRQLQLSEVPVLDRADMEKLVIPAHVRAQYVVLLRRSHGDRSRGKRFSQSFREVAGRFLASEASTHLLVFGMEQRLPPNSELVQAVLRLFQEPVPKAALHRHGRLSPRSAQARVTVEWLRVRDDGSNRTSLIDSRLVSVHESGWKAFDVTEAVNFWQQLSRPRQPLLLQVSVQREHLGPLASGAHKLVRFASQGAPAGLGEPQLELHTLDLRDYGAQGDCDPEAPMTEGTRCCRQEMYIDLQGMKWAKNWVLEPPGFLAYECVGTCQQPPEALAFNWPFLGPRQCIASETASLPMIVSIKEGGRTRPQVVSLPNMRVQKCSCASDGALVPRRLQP
Test [14] concerns the target Calmodulin-1 (Homo sapiens) (UniProt P0DP23). Kind of test: CALM1 binders on microarrays, EGTA buffer, profiling panel, biochemical, small-molecule microarray, Cy5-labelled CALM1 (AID 1111).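 Note: labelled calmodulin applied in Tris saline Tween buffer holding calcium plus EGTA and DTT.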 The conditions noted are these: Cy5-CALM1 binding fluorescence, higher = more signal.
Test [15] shares this target. Kind of test: calcium-bound CALM1 binders on microarrays, profiling panel, artefact control for SMM control-protein annotation, biochemical, small-molecule microarray, Cy5-labelled CALM1, plus calcium (AID 1112).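 Note: score merges spot fluorescence with signal to noise from triplicate slides.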 Particulars: Cy5-CALM1 binding fluorescence, higher = more signal.
A short description of test [16]: small-molecule microarray binders of probe aWnt5a, primary screen, biochemical, biotinylated probe, 635/667 nm fluorescence (AID 1113).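 Note: score merges 667 nm fluorescence intensity with signal-to-noise per printed feature.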 The conditions noted are these: higher = more signal.
A short description of test [17]: small-molecule microarray binders of probe aShh, primary screen, biochemical, biotinylated probe, 635/667 nm fluorescence (AID 1114).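 Note: probe is biotin-labelled aShh protein from a stem cell growth factor screen; measures binding of labelled protein to compounds printed on the slide; score merges feature fluorescence at 667 nm with signal-to-noise.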 Particulars: higher = more signal.
Test [18] can be described thus: small-molecule microarray binders of probe aNog, primary screen, biochemical, biotinylated probe, 635/667 nm fluorescence (AID 1115).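 Note: probe is biotinylated aNog protein used at 0.15 µg/mL for 1 h at 4 C; z-score combines 667 nm fluorescence of each spot with its signal to noise.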 The conditions noted are these: higher = more signal.
In test [19] the target is Torsin-1A-interacting protein 1 (Homo sapiens) (UniProt Q5JTV8). Put plainly: LAP1 binders from COS7 cell lysate, primary screen, small-molecule microarray, 635/667 nm fluorescence (AID 1116). The conditions noted are these: COS7-hLAP1 lysate binding, 635 nm fluorescence, higher = more signal.
Sequence of Torsin-1A-interacting protein 1 (Homo sapiens) (Q5JTV8 whole entry, looked up): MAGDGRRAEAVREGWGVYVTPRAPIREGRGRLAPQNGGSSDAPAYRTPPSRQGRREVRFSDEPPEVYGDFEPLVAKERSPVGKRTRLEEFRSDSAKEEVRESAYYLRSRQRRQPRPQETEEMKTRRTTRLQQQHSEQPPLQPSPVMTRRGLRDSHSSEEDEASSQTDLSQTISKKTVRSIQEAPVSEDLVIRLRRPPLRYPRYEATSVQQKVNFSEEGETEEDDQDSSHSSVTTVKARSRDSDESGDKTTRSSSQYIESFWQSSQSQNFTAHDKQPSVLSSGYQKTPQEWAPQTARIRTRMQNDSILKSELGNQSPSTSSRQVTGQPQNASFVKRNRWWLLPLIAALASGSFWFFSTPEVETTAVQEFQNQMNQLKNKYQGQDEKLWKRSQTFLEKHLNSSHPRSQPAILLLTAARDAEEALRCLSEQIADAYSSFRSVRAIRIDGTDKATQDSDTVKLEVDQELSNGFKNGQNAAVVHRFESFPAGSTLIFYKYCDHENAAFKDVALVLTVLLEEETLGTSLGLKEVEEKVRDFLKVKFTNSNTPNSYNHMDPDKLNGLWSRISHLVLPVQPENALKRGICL
Test [20] addresses Alpha-bungarotoxin (Bungarus multicinctus) (UniProt P60615). Kind of test: alpha-bungarotoxin binders on microarray, profiling panel, artefact control for SMM control protein annotation, biochemical, small-molecule microarray, Alexa647 label, 635/667 nm fluorescence (AID 1117). The conditions noted are these: alpha-BTX-A647 binding fluorescence, higher = more signal.

Molecules are shown by their SMILES. Where “and” joins values, the source holds several entries; their conditions need not be identical. Equal entries are not always repeated. Calls of active or inactive are those of the source.

Data on five compounds can be found in PubChem BioAssay.

Sequence of Alpha-bungarotoxin (Bungarus multicinctus) (P60615 whole entry, looked up): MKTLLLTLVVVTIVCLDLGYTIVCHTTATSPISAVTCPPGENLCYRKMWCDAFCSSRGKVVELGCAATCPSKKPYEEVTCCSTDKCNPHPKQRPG
Sequence of Epidermal growth factor receptor (Homo sapiens) (P00533 whole entry, looked up): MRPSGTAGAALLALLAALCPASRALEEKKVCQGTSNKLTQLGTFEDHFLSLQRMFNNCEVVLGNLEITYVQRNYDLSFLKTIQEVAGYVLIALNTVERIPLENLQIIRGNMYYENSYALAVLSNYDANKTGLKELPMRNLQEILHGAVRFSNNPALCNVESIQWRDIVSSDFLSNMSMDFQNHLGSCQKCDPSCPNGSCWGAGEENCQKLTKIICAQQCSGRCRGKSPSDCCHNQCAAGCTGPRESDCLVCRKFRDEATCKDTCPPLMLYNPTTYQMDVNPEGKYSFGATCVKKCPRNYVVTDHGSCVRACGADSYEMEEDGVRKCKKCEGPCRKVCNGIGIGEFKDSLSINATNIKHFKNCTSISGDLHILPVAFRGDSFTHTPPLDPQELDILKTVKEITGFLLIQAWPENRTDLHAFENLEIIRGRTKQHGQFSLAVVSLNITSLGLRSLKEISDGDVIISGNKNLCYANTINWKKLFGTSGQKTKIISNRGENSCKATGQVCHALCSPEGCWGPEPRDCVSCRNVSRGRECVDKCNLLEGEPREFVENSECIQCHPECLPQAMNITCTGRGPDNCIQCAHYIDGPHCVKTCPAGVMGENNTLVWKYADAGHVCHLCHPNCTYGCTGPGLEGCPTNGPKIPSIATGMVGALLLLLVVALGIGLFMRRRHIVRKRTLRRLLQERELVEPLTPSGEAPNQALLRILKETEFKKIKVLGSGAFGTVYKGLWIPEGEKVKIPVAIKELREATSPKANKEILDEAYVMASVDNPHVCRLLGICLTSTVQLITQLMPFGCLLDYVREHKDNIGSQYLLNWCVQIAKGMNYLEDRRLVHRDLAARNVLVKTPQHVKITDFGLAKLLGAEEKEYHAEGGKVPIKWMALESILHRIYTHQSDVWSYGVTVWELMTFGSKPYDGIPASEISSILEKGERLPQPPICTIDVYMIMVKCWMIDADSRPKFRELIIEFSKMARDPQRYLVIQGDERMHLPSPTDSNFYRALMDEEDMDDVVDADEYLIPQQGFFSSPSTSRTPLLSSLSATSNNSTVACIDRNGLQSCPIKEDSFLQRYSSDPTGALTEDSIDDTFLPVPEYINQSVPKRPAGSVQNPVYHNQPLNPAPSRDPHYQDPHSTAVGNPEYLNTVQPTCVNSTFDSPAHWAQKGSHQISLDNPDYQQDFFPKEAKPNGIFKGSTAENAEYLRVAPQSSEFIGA

Turning to `C=CCN(C(=O)C1N(CCOCCO)C(=O)C2C(C(=O)O)C3C=CC21O3)C(C)(C)C` (stereo not given), the composite z-score is 1.73 and -1.59 in test [1]; -0.128 and -0.31 in test [2]; 0.867 and 0.619 in [3]; -1.8 and -1.24 in test [5]; -1.76 and -0.852 in test [6]; -2.23 and -1.56 in test [7]. Further, the composite z-score in test [8] is -2.47 and -1.69; in test [9] it was -2.47 and -1.32; in [10] it was -1.84 and -3.28; in test [11] it was -1.22 and -1.53; in test [13] it was -4.53 and -1.35; in [14], -0.219 and -0.133. Besides, the composite z-score in test [15] was 0.785 and 0.498; in test [16] it was -0.27 and -0.352; in test [17] it was -0.138 and -0.214; in test [18], -0.158 and -0.509; in [19], -1.53 and -1.78; in test [20], -0.606 and -0.737. For the same compound, the z-score in [4] was -0.235 (inactive) and 0.32 (inactive); in test [12], 0.178 and 0.975.

As to `C=CCN(C(=O)C(c1cccs1)N(CCOCCO)C(=O)/C=C\C(=O)O)c1ccc(OC)cc1` (stereo not given), the composite z-score in test [1] was -1.53 and -0.0146; in test [2], -0.626 and -0.357; in test [3], -0.183 and 0.97; in test [5], -0.934 and -0.942; in test [6] it was -0.903 and -0.645; in [7], -0.254 and -1.5. Besides, the composite z-score in [8] is -0.603 and -1.07; in test [9], -0.151 and -2.76; in test [10], -0.539 and -0.186; in [11], -2.11 and -1.15; in test [13], 0.0612 and -1.47; in [14], -0.328 and -1.13. The composite z-score in test [15] was -0.0309 and 0.36; in [16], -0.214 and -0.232; in test [17] it was -0.291 and -0.138; in [18] it was -0.636 and 0.146; in test [19], -0.618 and -0.178; in test [20] it was -0.744 and -2.86. For the same compound, the z-score in [4] is -1.88 (inactive) and -1.58 (inactive); in test [12] it was 1.49 and 0.42.

`CC(CO)N1C(=O)[C@@H]2C3C(=O)OCCC=C[C@H]3OC23C=CCN(Cc2ccccc2)C(=O)[C@@H]13` (stereo not given in full): the composite z-score is 1.15 and 0.52 in test [1]; -0.2 and -0.173 in test [2]; 0.139 and 0.407 in test [3]; -0.602 and -0.115 in [5]; -0.491 and -0.648 in test [6]; -0.91 and -1.81 in test [7]. Besides, the composite z-score in [8] was -0.771 and -1.06; in test [9], -1.02 and -0.657; in [10], 1.24 and -0.563; in test [11], 0.0364 and -1.19; in test [13] it was -1.26 and -1.45; in test [14], -0.792 and 0.0954. For the same compound, the composite z-score was -0.803 and 0.748 in [15]; -0.154 and -0.21 in [16]; -0.291 and -0.154 in [17]; 0.211 and -0.246 in test [18]; 1.29 and -0.62 in test [19]; -1.73 and -0.88 in test [20]. Also, the z-score in test [4] is -0.379 (inactive) and -0.024 (inactive); in test [12], -1.12 and -0.667.

As to `CO[C@H]1COC(=O)CC=C[C@H](C)[C@H](OC)COC(=O)[C@@H](C)COC(=O)CC=C[C@@H]1C`, the composite z-score is 0.402 and 0.0429 in test [1]; -0.629 and -0.472 in test [2]; -1.1 and -1.05 in test [3]; 0.415 and 0.242 in test [5]; 0.594 and 0.65 in test [6]; 0.752 and 0.715 in test [7]. Besides, the composite z-score in test [8] is 0.969 and 0.59; in test [9], 1.23 and 0.743; in [10], 1.02 and 0.17; in test [11], 0.25 and -0.333; in [13], 0.953 and 0.546; in test [14], -1.51 and -1.76. The composite z-score is -1.68 and -2.71 in test [15]; -0.0172 and -0.147 in test [16]; -0.304 and 0.0899 in test [17]; -0.194 and -0.176 in [18]; 0.123 and -0.771 in test [19]; -0.683 and -0.62 in [20]. Besides, the z-score in test [4] is -0.0265 (inactive) and -0.282 (inactive); in test [12], 0.228 and 0.343.

For the compound `CCCC[C@@H]1CN2[C@H](c3ccc(Br)cc3)[C@@H](C)CC[C@H]2C(=O)O1`, the composite z-score in [1] was 0.186 and 0.254; in test [2], -0.385 and -0.192; in test [3], -0.492 and -0.707; in test [5] it was 0.124 and 0.115; in test [6], 0.0093 and -0.0119; in test [7], 0.283 and 0.308. Besides, the composite z-score in [8] was -0.427 and -0.351; in test [9], 0.407 and -0.117; in [10] it was 0.574 and 0.485; in test [11], -0.519 and 0.166; in test [13] it was 0.189 and 0.327; in test [14] it was -0.254 and -0.255. The composite z-score in test [15] was -0.329 and -0.334; in [16], -0.232 and -0.104; in [17], -0.273 and -0.138; in [18], 0.153 and 0.0051; in [19], 0.0737 and 0.259; in [20], 0.412 and 0.575. Moreover, the z-score was -0.475 (inactive) and 0.405 (inactive) in test [4]; -0.403 and -0.983 in [12].
